# Bioassay records as filed in PubChem.
# LASV entry inh: inhibitors of Lassa virus binding or entry into cells | hit rate 4.1% among 18,000 | Lassa virus pseudotyped entry inhibition, cell-based qHTS | AID 720533 | Potency, µM (doses to about 49.2 µM), without a hit: at the highest dose activity change, negative = inhibition, most hits filed as inhibitors
# MARV entry inh: blocks Marburg virus binding or cell entry; Potency, µM (doses to about 49.2 µM), for the others: top-dose activity change, negative = inhibition, usual class: inhibitors; hit rate 6.5% among 18,000; Marburg virus pseudotype entry/binding inhibition, cell-based
# * marks the source's active call; other numbers are inactive results; ? = inconclusive; nt = no result shown; ! = not confirmed by another sample; [ ] = dose if it differs, or a comment. This is a sample that favours compounds with a hit; in the whole collection about 7.1% have one here. The call rests on the fitted dose curve; tested in HEK293 cells. On the % scale 0 is the no-effect control and ±100 the full control effect; potency means the concentration at half of the fitted maximal effect.
SMILES,LASV entry inh,MARV entry inh
O=c1cc(-c2ccccc2Cl)oc2c(NS(=O)(=O)c3cc(Cl)cc(Cl)c3O)ccc(O)c12,10µM*,?
CC1=C[C@@H](COCc2ccccc2)O[C@@]2(C1)C(=O)N(CC1CC1)c1ccccc12,-24.4%[8.59 µM],0.8%[8.59 µM]
Clc1ccc(Cn2c(CN3CCCC3)nc3ccccc32)cc1,3.7%[17.8 µM],-18.5%[17.8 µM]
O=C(N/N=C\c1ccccc1O)c1ccccc1O,7.94µM*,7.08µM*
CCN1C(=NCCCCO)N[C@@H](CCc2ccccc2)[C@H](C(=O)OC)[C@H]1C,-7.6%[8.59 µM],9.2%[8.59 µM]
Cc1cc2c(c(=O)n1-c1ccccc1)[C@H]1O[C@](c3ccsc3)(Cc3cc(C#N)ccc31)O2,3.9%[8.59 µM],-12.1%[8.59 µM]
CCOC(=O)NN=Cc1ccccc1-c1cc(OC)ccc1OC,-18.2%[8.59 µM],-4.0%[8.59 µM]
Cc1nc2ccc(C(=O)NCC3CCC4(CCN(Cc5cccnc5)CC4)O3)cc2nc1C (centres undefined),-13.7%,?
CC(=CC[Si](C)(C)C)CCC=O,nt,-25.1%[8.59 µM]
Cc1ccc(C(=O)N(Cc2cc3cccc(C)c3nc2N(C)C)CC2CCCO2)cc1 (centres undefined),-5.1%,7.1%
COc1ccc(COc2cc(-c3cccc(OC)c3)nc3ccc(NC(=O)c4ccc(Cl)cc4)cc23)cc1,-29.1%,-18.2%
CC(C)[C@H]1c2ccc(F)cc2CC[C@@]1(CCN(C)CCCc1nc2ccccc2[nH]1)OC(=O)C1CC1,?,8.91µM*
CCN(CC)CCOCCOC(=O)C1(c2ccccc2)CCCC1,1.4%,7.08µM*!
Oc1ccc2c3c1O[C@H]1c4[nH]c5ccccc5c4C[C@@]4(O)C(C2)N(CC2CC2)CCC314 (some centres undefined),?,12.6µM*
COC(=O)[C@]1(C)CC[C@@]2(C)CC[C@@]3(C)C4=CCc5c(cc(O)c(O)c5C)[C@]4(C)CC[C@@]3(C)C2C1 (some centres undefined),17.8µM*,?
COc1ccc2[nH]c(C(=O)c3ccccc3)cc2c1,-8.9%,3.16µM*
C=C[C@@H](C[C@@H]1C=C[C@H]2C[C@H](C=C)OP(=O)(O1)O2)O[Si](C)(C)C(C)(C)C,-11.2%,?
CN(C)CCOc1ccc(-c2nc(-c3ccc4c(c3)CCC4=NO)c(-c3ccncc3)[nH]2)cc1,-94.7%,?
CC(C)=CCN1C(=O)[C@@]2(CC(C)=C[C@@H](COCc3ccccc3)O2)c2ccccc21,nt,2.9%[8.59 µM]
CCOC(=O)NN=C1C[C@@H](O)[C@@H](O)[C@@H]2[C@H]3C(=O)N(C4CCCCC4)C(=O)[C@@H]3CC[C@@H]12,nt,-24.9%[8.59 µM]
CC(C)NC[C@@H](O)COc1cccc2ccccc12,-12.9%,?
CN(C)CCOc1ccccc1Cc1ccccc1,10.1%,?
N#Cc1ccc2c(c1)C[C@]1(c3ccsc3)OC3=C(C(=O)OC4(CCCCC4)C3)[C@H]2O1,-3.7%[8.59 µM],?
O=C(OC[C@H]1O[C@](O)(COC(=O)c2cccnc2)[C@@H](OC(=O)c2cccnc2)[C@@H]1OC(=O)c1cccnc1)c1cccnc1,-8.4%,3.0%
CC(CCC(=O)OC[C@H]1O[C@H](C#Cc2ccccc2)C=C[C@H]1Oc1ccc(C)cc1)=NO[C@@H](C)c1cn([C@H](CO)Cc2ccccc2)nn1,nt,8.5%[8.59 µM]
SMILES,LASV entry inh,MARV entry inh
CCC(C)C(=O)OC1C[C@@]2(C)C(c3ccoc3)OC(=O)CC23OC2(C)OC34C(OC(=O)C(C)C)[C@]3(O)C(OC(=O)C5(C)OC5C)[C@]5(C)CC3(O)[C@](C)(C5CC(=O)OC)C14O2 (some centres undefined),3.3%,14.1µM*
COc1ccc2c(c1)[C@@]1(OCCC=C[C@@H]1C)C(=O)N2Cc1ccc(Br)cc1,-21.2%[8.59 µM],5.4%[8.59 µM]
CCN1C(N(C)CCc2ccc(Br)cc2)=NC(c2ccccc2)C(C(=O)OC)=C1C (centres undefined),-0.3%[8.59 µM],?
COC(=O)C1=C(C)NC(C)=C(C(=O)OCC(C)=O)C1c1ccccc1[N+](=O)[O-] (centres undefined),?,12.6%
CC(C)C[C@@H](NC(=O)OCC1c2ccccc2-c2ccccc21)C(=O)O,14.0%,8.9%
CCCCCCCCCCCCCCCC(=O)OCCC1CCN(CCCN2c3ccccc3Sc3ccc(S(=O)(=O)N(C)C)cc32)CC1,21.1%,-12.9%
O[C@@H]1CO[C@@H](C=Cc2ccccc2)[C@H]1OCc1cccc(Br)c1,nt,-5.3%[8.59 µM]
Nc1nc(N)c2nc(CNc3ccc(C(=O)N[C@@H](CCC(=O)O)C(=O)O)cc3)cnc2n1,1.8%,-5.4%
O=C(/C=C/c1ccc(O)c(O)c1)c1ccc(O[C@@H]2O[C@H](CO)[C@@H](O)[C@H](O)[C@H]2O)c(O)c1O,1.7%,3.16µM*
CC1=C(C(=O)Nc2ccc3n[nH]c(C)c3c2)C(c2ccc(C(F)(F)F)cc2)CC(=O)N1 (centres undefined),0.8%,?
CSc1ccc(COCC[C@@H]2C[C@H]3C=CCOP(=O)(O2)O3)cc1,1.7%,-21.7%
CCC(=O)N[C@@H]1c2ccccc2C2(CCN(Cc3[nH]c4c(Cl)cccc4c3C)CC2)[C@H]1OC,25.1µM*,11.2µM*
C=CCN1[C@H](C)[C@@H](c2ccccc2)Oc2c(Cl)cccc2S1(=O)=O,-13.0%,-28.4%
C=CC[C@@H]1C=C[C@H](ON=C(C)CCN2CCCCc3nc(C)c(C)cc32)[C@H](CO)O1,-5.2%[8.59 µM],-22.6%[8.59 µM]
CN[C@@H](C)Cc1ccccc1,-9.2%[107 µM],0.6%[107 µM]
COCCC(=O)NCC1Cc2cc(Cl)cc(-c3ccc4[nH]ccc4c3)c2O1 (centres undefined),7.08µM*,7.08µM*
COc1cc(CCN2C(=O)NC(c3ccccc3)C(C(C)=O)=C2C)cc(OC)c1OC (centres undefined),8.6%[8.59 µM],6.3%[8.59 µM]
C[C@H]1CN(c2ccc(Br)cc2)C(=O)[C@H]1CC(=O)Nc1ccccc1,9.5%,24.0%
CCCCC/C=C\C/C=C\C/C=C\C/C=C\CCCC(=O)N(Cc1ccc(O)c(Cl)c1)Cc1ccc(O)c(Cl)c1,0.0794µM*,?
C=CCN1C(=O)CC[C@@]23C1=NC(C(=O)OC)=C(C(=O)OC)[C@@H]2N(CC#CC)c1ccccc13,-6.9%[8.59 µM],-20.0%[8.59 µM]
NC1(C(=O)O)CC(C(=O)O)C1 (centres undefined),1.8%,29.6%
CSc1ccc2c(c1)N(CC[C@H]1CCCCN1C)c1ccccc1S2,?,7.94µM*
CSc1ccc2c(c1)[C@H](N1CCN(C)CC1)Cc1ccccc1S2,28.2µM*!,11.2µM*
N#Cc1cccc(-c2nc(N3CCNCC3)c3ccccc3n2)c1,-0.8%,15.8µM*
CCCCCCCCCC(=O)O[C@H]1CC[C@H]2[C@@H]3CCC4=CC(=O)CC[C@]4(C)[C@H]3CC[C@]12C,-9.2%,18.6%
Cc1cc2c(c(=O)n1-c1ccccc1)[C@H]1O[C@](c3ccsc3)(Cc3ccccc31)O2,-16.8%[8.59 µM],?
CN1C2CCC1CC(OC(c1ccccc1)c1ccccc1N)C2 (centres undefined),-8.2%,17.8µM*
C=C(C)C(=O)C=CCCCC=CC(=O)OCC,6.7%[8.59 µM],7.0%[8.59 µM]
CC1=C[C@]2(O[C@H](COc3ccccc3)C1)C(=O)N(C)c1ccccc12,94.6%[8.59 µM],144.1%[8.59 µM]
COc1ccc(CCN2CCC(Nc3nc4ccccc4n3Cc3ccc(F)cc3)CC2)cc1,31.6µM*!,3.98µM*
